Assay results published in PubChem BioAssay (NCI).
Compounds without any hit were thinned out: in the full panel of roughly 83,000, 20% have a hit.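 A percent growth of 40 corresponds to 60% growth inhibition; 0 means no net growth; -100 means all cells died. Active threshold: below 10.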 Unmarked numbers belong to inactive results. Calls of active or inactive are those of the source.

Experiments:
Test in all cases: NCI-60 one-dose screen, 48 h (100 = growth as untreated, 0 = no growth, -100 = all killed)
Settings in all cases: 10 µM
[1] = system: NCI-H23 lung
[2] = system: NCI-H322M lung
[3] = system: HOP-62 NSCLC
[4] = system: NCI-H460 lung
[5] = system: HOP-92 NSCLC
[6] = system: NCI-H522 lung
[7] = system: A549/ATCC NSCLC
[8] = system: 786-0 renal
[9] = system: COLO 205 colon

Row | SMILES | growth [1] | growth [2] [%] | growth [3] | growth [4] | growth [5] | growth [6] | growth [7] | growth [8] | growth [9]
1 | C=CC(=O)Nc1ccc(C(=O)/C=C/c2ccc(N(C)CCF)cc2)c(O)c1 | -26.7% (active) | 25.6 | -27.5% (active) | -9.21% (active) | -3.32% (active) | -76.9% (active) | -60.7% (active) | -42.2% (active) | -69.1% (active)
2 | Cc1cc2nc3c4ccccc4n(CCO)c3nc2cc1C | 60.1% | 92.4 | 68.8% | 98.3% | 34.9% | 78.8% | 97.6% | 12.1% | 106%
3 | Cn1c(O)c(N=Nc2nc(-c3cc4ccccc4oc3=O)cs2)c2cc(Br)ccc21 | 51.2% | 84.4 | 12.1% | 92% | -14.7% (active) | 57.9% | 97.8% | -12% (active) | 136%
4 | Cc1ccc(-c2nc(Nc3ccccc3C(=O)O)c3ccccc3n2)cc1 | -4.11% (active) | 33.8 | 28.3% | -9.44% (active) | -19.5% (active) | 33.2% |  | 18.7% | 80.9%
5 | Cc1noc2c(Cc3ccc([N+](=O)[O-])cc3)nn(CC(=O)N/N=C/c3ccc(Cl)cc3)c(=O)c12 | 57.9% | 62.5 | 16.9% | 46.2% | -20.2% (active) | 69.5% | 40.1% | -19.5% (active) | 79.3%
6 | O=C(NC(=S)N1CCN(c2ncnc3c2cnn3-c2ccccc2)CC1)c1ccc(Cl)cc1 | 55.5% | 66.8 | -2.01% (active) | 53.3% | 14.7% | 38% |  | 27.8% | 77.4%
